Inconclusive results are not listed. A number with no mark means an inactive call. Calls of active or inactive are those of the source. The call rests on the fitted dose curve; in most records, active means well fitted activation curve with a large enough effect; inconclusive means small, poorly fitted or top-dose-only effect, or another doubt; inactive means no such curve, though single readings can be large or run the other way.
Potency means the concentration at half of the fitted maximal effect.

This test has as its target Rap guanine nucleotide exchange factor 3 (Homo sapiens) (UniProt O95398). Briefly: Counterscreen qHTS for agonist of cAMP-regulated guanine nucleotide exchange factor 3 (EPAC1) (AID 1645889). Further: nearly all actives have a fitted effect of over 40% in size. On activation: % of control where 0% means no effect. To be noted: EPAC1 Rap1B-BODIPY-GDP exchange, fluorescence; series mostly up to 154 µM; activation: at the top concentration. The source says: Assay Provider (PI): Xiaodong Cheng Ph.D. The University of Texas Medical Branch, […], TX MLPCN Grant: NS066510 In multi-cellular eukaryotic organisms, the effects of cAMP are transduced by two ubiquitously-expressed intracellular cAMP receptors, the classic protein kinase A/cAMP-dependent protein kinase (PKA/cAPK) and the more recently discovered exchange protein directly activated by cAMP/cAMP-regulated guanine nucleotide exchange factor (EPAC/cAMP-GEF). Both PKA and EPAC are ubiquitously expressed in all tissues, and an increase in intracellular cAMP levels will lead to the activation of both PKA and EPAC. Therefore, careful dissections of the individual role and relative contribution of EPAC and PKA within the overall cAMP signaling in various model systems are critical for further elucidating the mechanism of cAMP signaling. To date no EPAC-specific antagonists and agonist, as well as isoform-specific agonists have been reported, and developing EPAC-specific pharmacological probes to determine the physiological functions that EPAC play in the overall cAMP-mediated signaling remains a major challenge within the research field. Furthermore, identified regulators of EPAC may lead to new mechanism-based therapeutic strategies specifically targeting the EPAC / cAMP-signaling components as EPAC has been implicated to play important roles in major human pathological conditions such as diabetes, heart disease, and cancer. This qHTS will be used to screen the Molecular Libraries Small Molecule Repository (MLSMR) as a concentration-titration series using the NCGC unique quantitative screening (qHTS) platform to find activators for EPAC1. In addition, this assay will also be used as a counterscreen for the EPAC2 qHTS. This fluorescent based assay is developed and validated for EPAC1 that measures exchange using EPAC effector Rap1 complex with BODIPY-GDP, a GDP analog with a tethered fluorophores. Activators are identified by monitoring the change in fluorescence signal as the exchanged free BODIPY-GDP has a reduced fluorescence compared to Rap1-bound BODIPY-GDP. Increase in signal (activation) is the desired outcome for the EPAC1 agonist while no activity in this assay is desired for the EPAC2 agonist counterscreen. Reference: [1] de Rooij, J., Zwartkruis, F. J., Verheijen, M. H., Cool, R. H., Nijman, S. M., Wittinghofer, A., and Bos, J.L. (1998) Nature 396, 474-477. Kawasaki, H., Springett, G. M., Mochizuki, N., Toki, S., Nakaya, M., Matsuda, M., Housman, D. E., and Graybiel, A. M. (1998) Science 282, 2275-2279.
EPAC1 Counterscreen PROTOCOL TABLE SEQUENCE No. (e.g., 1, 2, 3, etc.); […] (e.g., Cells, Incubation, Reagent, etc.); VALUE and DESCRIPTION. 1. Reagent. 3 uL. [1x] 250 nM Rap1B-BODIPY-GDP, and 50 uM GDP. 2a. Compound. 23 nL. Control 6,572 uM cAMP (working concentration). 2b, 2c. Compound. 23 nL. Control activator and inhibitor; 234 - 30,000 uM cAMP and 16.4 - 10,000 uM. 2d. Compound. 46 nL. MLSMR follow-up library; 0.64 - 10,000 uM. 3. Time. 15 sec, 1000rpm. Centrifuge. 4. Time. 5 min. Incubation at room temperature. 5. Detector. Fluorescence. (Read 1), Ex/Em = 480 nm / 540 nm. 6. Time. 30 min. Incubation at room temperature. 7. Detector. Fluorescence. (Read 2), Ex/Em = 480 nm/ 540 nm. 8. Reagent. 1uL. Dispense either [4x] 10 uM cAMP or buffer. 9. Time. 15 sec, 1000 rpm. Centrifuge. 10. Time. 5 min. Incubation at room temperature. 11. Detector. Fluorescence. (Read 3), Ex/Em = 480 nm / 540 nm. 12. Time. 30 min. Incubation at room temperature. 13. Detector. Fluorescence. (Read 4), Ex/Em = 480 nm / 540 nm. NOTES (numbers refer to Sequence numbers above; values are from representative experiments) 1. Medium-binding black solid-bottom Greiner plates (789176-F). Dispense 3 uL of [1x] 250 nM Rap1B-BODIPY-GDP, and 50 uM GDP into columns 1 to 48. 2a. Control compound cAMP (6,572 uM, column 3, rows 1 to 32) single pin-transferred for a [final] of 50 uM. 2b. […]
As to `CCN(CC(=O)Nc1ccc(NC(C)=O)cc1)C(=O)C1(c2ccc(Cl)cc2)CCC1`, the “activation” value was 20%. Same read-out and setting: next, `COc1ccc(OCC(=O)OCCNC(=O)c2cccnc2)cc1`: 0.499% [at 30.8 µM]. As to `Cc1ccc(NS(=O)(=O)c2cccc3cccnc23)c(Cl)c1`, the “activation” value is 21.9%.

With `COc1ccc(C2CC(=O)c3c(O)cc(O)cc3O2)c(CC=C(C)C)c1OC` (stereo not given), the “activation” value was 1.97%. For the molecule `CCOC(=O)C(C)n1nc(-c2ccccc2)c2ccccc2c1=O` (stereo not given), the “activation” value is 0.431%. Still for that read-out and setting: then `Cc1c(N=Cc2cc(Br)cc(Br)c2O)cccc1C(=O)O`, with 3.4% [at 30.8 µM]; and `COC(=O)c1ccccc1NC(=S)NC(=O)c1ccc(C)cc1`, with 7.2% [at 30.8 µM]; and `COC(=O)/N=C(/Cc1ccc(OC)cc1)c1ccc(OC)cc1`, with 13.4%.

Take `CC1=NOC(=O)/C1=C\c1ccc(-c2ccccc2Br)o1`: the “activation” value is 14%. On the same count and under the same terms, next, `CCc1nnc(NS(=O)(=O)c2ccc(NCc3cc(Cl)ccc3O)cc2)s1`: 11.7% [at 30.8 µM]; `CSc1ccc(/C=N/NC(=O)CN2CCN(Cc3ccc(Cl)cc3)CC2)cc1`: 14.3%; `N#Cc1ccc(CSc2nc(N)cc(N)n2)cc1`: 12.7%. For the molecule `CCOc1cc(/C=C2\CCCc3c2nc2ccccc2c3C(=O)O)ccc1OC`, the Potency was 100 µM (active).

For `Cc1cc(C)c(S(=O)(=O)N2CCCC2)c(C)c1`, the “activation” value is 5.59%. The same measure, in the same setting: then `CCOC(=O)C1=CCN(S(=O)(=O)c2ccc(C)cc2)C1c1cccc(Cl)c1` (stereo not given), with -0.805%.

Consider `CCCNC(=O)c1ccc(N2CCC3(CC2)CC(c2ccccc2)=NO3)c(NC(=O)c2ccccc2)c1`, for which the “activation” value is -11.5%. Still for that read-out and setting: then `COc1ccc(/C=C2/SC(=O)N(CCC(=O)Nc3ccc(S(=O)(=O)Nc4nccs4)cc3)C2=O)cc1`, with 18.1%; and `CCOc1ccc(C(=O)NCC(=O)Nc2ncccc2C)cc1OCC`, with 14.3%; and `CCC(C(=O)O)N1C(=O)/C(=C/C(C)=C/c2ccccc2)SC1=S` (stereo not given), with -0.0802%. Still for that read-out and setting: then `Cc1cc(C)c(S(=O)(=O)Nc2ccc3c(c2)CCC3)c(C)c1`, with 3.76%; and `C=CC(C)N1C(=O)S/C(=C\c2ccc(N3CCOCC3)cc2C)C1=O` (stereo not given), with 15.2%; and `Cc1nnc(N2CCC(C(=O)NC3CCCCC3)CC2)c2nn(-c3ccccc3)c(C)c12`, with 27.2%. Consider `CN(C)/C=C1\C=C2C(=O)c3ccccc3N2C1=O`, for which the Potency was 10 µM (active). Regarding `CCOC(=O)C1CCCN(C(=O)c2cc(-c3ccco3)nc3ccccc23)C1` (stereo not given), the “activation” value was -5.34%. On the same count and under the same terms, next, `O=C(/C=C/c1ccc(N2CCOCC2)cc1)c1ccccc1`: 13.8%; `CNC(=O)CSc1nc2ccccc2c(=O)n1-c1cc(OC)ccc1OC`: 5.72% [at 30.8 µM]. As to `CN(C)c1ccc(C=C(C#N)C(=O)c2ccccc2)cc1Br`, the “activation” value was 4.56%.

With `CC(C)CCNC(=O)c1cnn2c(C(F)(F)F)cc(-c3ccco3)nc12`, the “activation” value is 2.64%. The same measure, in the same setting: next, `C=CCn1c(=NC(=O)c2sc3ccccc3c2Cl)sc2cc(S(N)(=O)=O)ccc21`: -3.52%; `CCOC(=O)c1c(NC(=O)CSc2nnc(C)c(=O)[nH]2)sc(C)c1-c1ccc(C)cc1`: 7.2%; `Cc1ccnc(NC(=O)C2CCN(S(=O)(=O)c3cccc(C(F)(F)F)c3)CC2)c1`: -2.02%. Same read-out and setting: next, `CN(C)c1ccc(/C=C(\C#N)c2ccccn2)cc1`: -10.7%; `CC(Oc1ccc(Cl)cc1Cl)c1ccn[nH]1` (stereo not given): 2.41%.

Regarding `CC1(Cc2ccccc2Cl)C(=O)Nc2c(Cl)cccc21` (stereo not given), the activation is 5.68% [at 30.8 µM].

Take `CCCCCOC(=O)C1=C(C)Nc2nnnn2C1c1ccccc1Cl` (stereo not given): the activation was 21.2% [at 30.8 µM]. Same read-out and setting: then `C#CCOc1nc(C)cc(C)c1S(=O)(=O)c1ccccc1C`, with -3.33% [at 30.8 µM]. Consider `CNC(=O)COC(=O)c1cc(-c2ccco2)nc2ccccc12`, for which the Potency is 50.1 µM (active). Take `CC(C)(C)c1cc(NCCCn2ccnc2)n2ncc(-c3ccccc3)c2n1`: the “activation” value was 3.69%.

As to `CCOCc1nnc(NC(=O)C2c3ccccc3Oc3ccccc32)s1`, the “activation” value is -14.4%.

With `Cc1c(C(=O)N2CCCC2)oc2ccc(Br)cc12`, the “activation” value was 14%.

Values taken from PubChem BioAssay (NCATS).
